The list is not random: actives were taken first. Their share in the collection is about 10%.
NIH3T3 tox: Cytotoxic Profiling in NIH 3T3 Cell Line of Diverse Libraries Using Quantitative High-Throughput Screening | actives 4.3% (n = 94,000) | NIH 3T3 viability, CellTiter-Glo ATP luminescence, 48-72 h | AID 1345082, 2018 | Potency, µM (titrated, usually from 96.7 µM), without a hit: at the highest dose activity change, negative = cytotoxicity, usual class: inhibitors; also: nearly all actives have a fitted effect of over 55% in size
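Luminescent ATP readout (CellTiter-Glo, 10 min RT) after 48 or 72 hr compound exposure of NIH 3T3 cells seeded at 400 cells/well in 1536-well format; quantitative HTS.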
GPT2 inh: Primary qHTS assay for inhibitors of Glutamate pyruvate transaminase 2 (GPT2) | Recombinant GPT2, coupled pyruvate oxidase/HRP Amplex Red fluorescence | AID 1671188, 2021 | Potency, µM (doses to about 57.7 µM), for inactives: at the top dose activity change, negative = inhibition, most hits filed as inhibitors | Alanine aminotransferase 2 (Homo sapiens), Q8TD30 | actives 0.25% (n = 100,000); also: nearly all actives have a fitted effect of over 60% in size
Target sequence (Q8TD30 whole entry, looked up): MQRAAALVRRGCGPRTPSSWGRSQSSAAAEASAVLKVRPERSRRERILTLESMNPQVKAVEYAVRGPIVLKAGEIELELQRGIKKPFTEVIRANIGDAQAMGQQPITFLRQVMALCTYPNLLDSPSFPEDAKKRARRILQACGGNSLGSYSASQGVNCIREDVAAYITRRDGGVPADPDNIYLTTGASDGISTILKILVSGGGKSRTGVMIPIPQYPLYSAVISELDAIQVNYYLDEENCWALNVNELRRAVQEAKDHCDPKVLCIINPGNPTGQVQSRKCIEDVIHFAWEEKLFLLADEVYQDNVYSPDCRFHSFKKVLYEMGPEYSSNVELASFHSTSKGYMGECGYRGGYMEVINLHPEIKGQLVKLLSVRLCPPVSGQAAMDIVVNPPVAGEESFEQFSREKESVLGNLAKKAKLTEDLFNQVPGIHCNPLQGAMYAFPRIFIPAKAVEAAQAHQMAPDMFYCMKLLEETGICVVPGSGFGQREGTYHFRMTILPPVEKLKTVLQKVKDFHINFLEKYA
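Inhibition is scored from Amplex Red fluorescence generated when pyruvate oxidase and HRP act on pyruvate released by GPT2. Reactions contain 10ng/uL enzyme, 250uM a-KG and 2mM L-alanine and run 30 min at room temperature.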
HEK293 tox: Cytotoxic Profiling in HEK 293 Cell Line of Diverse Libraries Using Quantitative High-Throughput Screening | actives 6.6% (n = 94,000) | Potency, µM (highest dose often 115 µM), for inactives: top-dose activity change, negative = cytotoxicity, hits mostly inhibitors | HEK 293 viability, ATP luminescence (CellTiter-Glo), 48-72 h; also: nearly all actives have a fitted effect of over 60% in size
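Cells seeded first (HEK 293, 250 cells/well), then compound added by pintool. Incubation ran 48 or 72 hr at 37 degree Celsius. CellTiter-Glo was added and luminescence imaged after 10 min at room temperature.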
FLuc inh: Firefly luciferase inhibition profiling of diverse chemical library using quantitative high-throughput screening; Luciferin 4-monooxygenase (Photinus pyralis), P08659; purified P. pyralis luciferase, luminescence, biochemical; Potency, µM (series often up to 115 µM), usual class: inhibitors; actives 2.5% (n = 76,000); AID 1347043, 2019; also: nearly all actives have a fitted effect of over 65% in size
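Inhibitors were tested against purified firefly luciferase in a biochemical, low-substrate format (both substrates at 10uM) and luminescence measured with a CCD imager.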
NPR1 antag: Natriuretic polypeptide receptor (hNpr1) antagonism - Primary qHTS | Potency, µM (titrated, usually from 46.3 µM), for inactives: at the highest dose activity change, negative = inhibition, most hits filed as inhibitors | actives 1.6% (n = 76,000) | Atrial natriuretic peptide receptor 1 (Homo sapiens), P16066 | HEK293 hNpr1 GloSensor cGMP, ANP-stimulated luminescence; calls by dose curve; also: nearly all actives have a fitted effect of over 60% in size
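HEK293 cells stably expressing human Npr1 and cGMP GloSensor pGS-40F, loaded 2 h with 2% GloSensor reagent, given compound 30 min at room temperature. Luminescence read before and 20 min after 0.1 nM hNppA.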
Starred values were filed as active, the others as inactive; i = inactive; ? = inconclusive; . = no result shown; [ ] = another dose, or the depositor's remark. Unless noted, calls follow the shape of the dose curve; as a rule, active = well fitted curve in the direction sought with a large enough effect; inconclusive = small, poorly fitted or top-dose-only effect, or another doubt; inactive = no such curve, though single readings can be large; an effect the other way counts as inactive or inconclusive. % is scaled to controls: 0 for no effect and ±100 for the full control effect; potency is read from the fitted curve at half-maximal effect.

SMILES	NIH3T3 tox	GPT2 inh	HEK293 tox	FLuc inh	NPR1 antag
CC[C@H](O)[C@@H]1N(C(=O)c2csc(-c3cccs3)n2)C2CCC1(O)CC2	-17.1%	.	?	.	.
CN1CCC(Nc2nccc3c(=O)cc(N(C)c4ccccc4)oc23)CC1	?	4.7%[88.5 µM]	-10.3%[172 µM]	i	-2.7%[70.6 µM]
COc1ccc(-c2noc([C@@H](C)NC(=O)c3nc4ccccc4s3)c2C(=O)O)cc1	-13.0%	?	?	?	-1.6%
O=C(NCc1ccccc1Cl)C1CCN(c2nccc(Nc3ccccc3F)n2)CC1	39.8µM*	-20.1%	?	.	.
N#Cc1cccc(CN2C[C@H](O)C[C@H]2c2nc(-c3ccc4c(c3)OCO4)no2)c1	?	?	100µM*	?	-5.8%[70.6 µM]
O=C1COc2ccc(-c3cn[nH]c3)nc2CN1Cc1ccc(C(F)(F)F)cc1	10µM*	0.2%[88.5 µM]	?	i	-15.8%[70.6 µM]
COc1nc2nc(CCc3ccccc3)n(C)c2cc1Nc1ccncn1	?	-8.7%[88.5 µM]	-2.7%[172 µM]	50.1µM*	-4.4%[70.6 µM]
CN1Cc2ccc(NCc3ccccc3)nc2C(C)(C(=O)NCCCn2ccnc2)C1 (configuration not stated)	?	-3.4%[88.5 µM]	?	i	-1.6%[70.6 µM]
Cc1c(-c2ccc(F)cc2)[nH]c2ccc(CNC(=O)c3n[nH]c4c3CCCC4)cc12	31.6µM*	4.0%	?	15.8µM*	15.8µM*
COc1cccc(CCC2CCCNC2)c1 (configuration not stated)	-8.1%	2.5%	-5.0%	i	-1.4%
COc1ccc(NC(=O)CCc2ccnc(N3CCCC3)c2)c(OC)c1	-23.8%	i	-15.7%	i	-4.7%
Cc1ccc(C(=O)N2CCc3nc(C(C)C)nc(-c4ccc(Cl)cc4)c3CC2)cc1	?	i	79.4µM*	.	.
Cn1ncc2c(C(=O)NCc3cccnc3)cc(-c3ccc(Cl)nc3)nc21	22.4µM*	i	?	.	.
C#CCNC(=O)c1cc(-c2cccc(C(F)(F)F)c2)nc2c1cnn2C	10µM*	.	?	.	.
CCOC(=O)CNC(=O)N1CCC2(CC1)N(Cc1ccccc1)C(=O)CS2(=O)=O	-13.2%	i	-2.5%	.	.
CC1(C(=O)NCc2ccncc2)CN(Cc2ccccc2)Cc2ccc(N3CCOCC3)nc21 (configuration not stated)	?	3.8%	-18.6%	i	-6.0%
CCC(=O)N1CCN(c2nc3c(s2)CC(C(=O)Nc2ccc(OC)c(F)c2)CC3)CC1 (configuration not stated)	?	?	?	i	-7.7%
Cc1cccc(C)c1-c1nnc2ccc(C(=O)NCCc3ccccc3F)cn12	-12.4%	i	?	.	.
COc1ccccc1C(=O)N1CCCC(c2nnc3n2CCN(C(=O)C2CC2)C3)C1 (configuration not stated)	-25.7%	3.3%	-17.0%	.	.
COc1ccc(F)cc1-c1ccc(CN2CCC(N[S+](=O)([O-])c3c(C)noc3C)C2)cc1 (configuration not stated)	?	.	44.7µM*	.	.
CN(c1ccccc1)c1cc(=O)c2ccnc(-c3cccnc3)c2o1	17.8µM*	1.1%[88.5 µM]	-27.9%[172 µM]	i	7.5%[70.6 µM]
COc1cccc(-c2ccc(C(=O)NCCNC(=O)Cc3ccc(F)cc3)cc2)c1	?	.	89.1µM*	.	.
COc1ccccc1CNC(=O)C1CCCN(c2nccc(Nc3ccccc3OC)n2)C1 (configuration not stated)	35.5µM*	i	?	.	.
